Screening results deposited in PubChem by National Center for Advancing Translational Sciences (NCATS).
FEN1 inhibitor: qHTS Assay for the Inhibitors of Human Flap endonuclease 1 (FEN1) | hit rate 0.35% among 390,000 | Potency, µM (highest dose often 114 µM), for the others: top-dose activity change, negative = inhibition, usual class: inhibitors | P39748 | AID 588795, 2011 | Recombinant FEN1 flap cleavage, fluorescence, 15 min; also: % is scaled to controls: 0 for no effect and ±100 for the full control effect; nearly all actives have a fitted effect of over 65% in size
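Concentration–response screening of FEN1 (10 nM): 15 min compound preincubation at room temperature, reaction started with 50 nM substrate and read at 0 and 15 min. Corrected, normalized data were fitted by a four-parameter Hill equation.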
Pol beta inh: qHTS Assay for Inhibitors of DNA Polymerase Beta; P06746; Pol beta primer extension/strand displacement, fluorescence kinetic; Potency, µM (highest dose often 114 µM), inactives show at the top dose activity change, negative = inhibition, most hits filed as inhibitors; hit rate 1.3% among 340,000; also: % is scaled to controls: 0 for no effect and ±100 for the full control effect
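Pol beta (10 nM) was preincubated with compound for 15 min at room temperature. The reaction was then started with 50 nM substrate and read immediately and after a further 10 min at room temperature.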
Pol iota inh: qHTS for Inhibitors of Polymerase Iota; DNA polymerase iota (Homo sapiens), Q9UNA4; Potency, µM (doses to about 115 µM), for the others: top-dose activity, negative = inhibition, hits mostly inhibitors; hit rate 1% among 390,000; Pol iota fluorescent replication assay, 10 min; AID 588590, 2011
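Fluorescent replication assay read twice, at 0 min and 10 min after adding 50 nM (final) substrate. Enzyme (10 nM) and compounds were first incubated 15 min at room temperature; enzyme-free buffer wells were negative controls.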
Pol eta inh: qHTS for Inhibitors of Polymerase Eta. DNA polymerase eta (Homo sapiens), Q9Y253. recombinant Pol eta, fluorescent DNA replication assay. Potency, µM (series often up to 114 µM), for the others: top-dose activity change, negative = inhibition, actives largely listed as inhibitors. hit rate 1.2% among 390,000. AID 588591, 2011; also: % is scaled to controls: 0 for no effect and ±100 for the full control effect
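Pol eta at 10 nM preincubated with compounds 15 min at room temperature; reaction started with fluorescent substrate (50 nM final) and read kinetically at 0 and 10 min.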
WRN helicase inh: qHTS for Inhibitors of WRN Helicase | Potency, µM (highest dose often 114 µM), for the others: at the top dose activity change, negative = inhibition, actives largely listed as inhibitors | hit rate 0.46% among 360,000 | WRN helicase unwinding, fluorescent forked duplex, kinetic; also: % is scaled to controls: 0 for no effect and ±100 for the full control effect; nearly all actives have a fitted effect of over 55% in size
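Enzyme (20 nM final) and test compound sit together 15 min at room temperature before substrate addition. Substrate is a single-forked duplex oligonucleotide (100 nM) labelled with fluorophore and quencher, with 2 mM ATP; helicase unwinding raises red fluorescence, read kinetically.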
POLK inh: qHTS for Inhibitors of Polymerase Kappa | purified Pol kappa, fluorescent DNA synthesis assay, 10 min | Potency, µM (series often up to 107 µM), for inactives: at the highest dose activity, negative = inhibition, usual class: inhibitors | hit rate 0.53% among 400,000 | AID 588579, 2011; also: % is scaled to controls: 0 for no effect and ±100 for the full control effect
Target sequence (Q9UBT6 whole entry, looked up): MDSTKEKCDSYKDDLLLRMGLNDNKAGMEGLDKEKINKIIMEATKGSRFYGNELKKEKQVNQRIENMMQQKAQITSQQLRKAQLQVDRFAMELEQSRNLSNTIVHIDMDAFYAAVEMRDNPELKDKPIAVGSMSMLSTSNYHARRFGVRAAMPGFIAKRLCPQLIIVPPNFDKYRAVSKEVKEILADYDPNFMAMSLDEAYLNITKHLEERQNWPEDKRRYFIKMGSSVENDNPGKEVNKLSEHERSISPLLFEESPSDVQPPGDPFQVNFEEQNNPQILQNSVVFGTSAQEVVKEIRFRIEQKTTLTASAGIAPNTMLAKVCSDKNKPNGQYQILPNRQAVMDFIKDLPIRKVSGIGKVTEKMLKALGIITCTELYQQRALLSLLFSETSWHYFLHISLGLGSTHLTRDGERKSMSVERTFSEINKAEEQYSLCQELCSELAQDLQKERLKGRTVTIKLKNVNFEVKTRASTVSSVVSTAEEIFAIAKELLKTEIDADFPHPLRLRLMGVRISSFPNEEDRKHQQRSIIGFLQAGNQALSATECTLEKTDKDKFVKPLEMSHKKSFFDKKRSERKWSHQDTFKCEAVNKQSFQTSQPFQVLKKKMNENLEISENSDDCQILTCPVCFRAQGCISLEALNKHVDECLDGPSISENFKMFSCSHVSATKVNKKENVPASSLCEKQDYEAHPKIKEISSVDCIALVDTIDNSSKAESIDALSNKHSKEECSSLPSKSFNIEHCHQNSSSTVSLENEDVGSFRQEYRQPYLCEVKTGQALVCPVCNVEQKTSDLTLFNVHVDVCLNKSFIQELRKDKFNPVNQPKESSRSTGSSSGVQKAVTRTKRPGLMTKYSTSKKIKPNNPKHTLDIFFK
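First, compounds were pin-transferred onto 10 nM Pol kappa. After 15 min at room temperature, substrate was added to 50 nM final. Fluorescence was then measured kinetically at 0 and 10 min.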
Numbers without * were called inactive; ? = inconclusive; · = not tested or not shown; ! = not confirmed by another sample; [ ] = remark or other dose. Hits are enriched below; roughly 2.4% of the tested compounds scored in any of these assays. Calls follow the shape of the dose curve; as a rule, active = well fitted curve in the direction sought with a large enough effect; inconclusive = small, poorly fitted or top-dose-only effect, or another doubt; inactive = no such curve, though single readings can be large; an effect the other way counts as inactive or inconclusive. Potency is read from the fitted curve at half-maximal effect.

SMILES	FEN1 inhibitor	Pol beta inh	Pol iota inh	Pol eta inh	WRN helicase inh	POLK inh
NC(N)=N/N=C/c1ccc(OCc2ccccc2)c(OCc2ccccc2)c1	?	79.4µM*	36.6%	-21.8%	-2.4%	-14.7%
COc1ccc(/C=N/NC(=O)c2cc3cc(OC)c(OC)cc3[nH]2)cc1	-31.0%	6.31µM*	-21.9%	?	?	-76.2%
CN(C)c1nc(Nc2ccc(F)cc2)nc(Oc2ccc(F)cc2)n1	-14.5%	7.9%	0.7%	-9.3%	-9.1%	-9.7%
CCOc1ccc(/C=C/C2=Cc3c(sc(NC(=O)CSc4n[nH]c(N)n4)c3C#N)C(C)(C)C2)cc1	-7.5%	-1.1%	?	-7.2%	44.7µM*	-22.9%
O=C1NC(Cc2ccccc2)C(=O)N1Cc1ccccc1 (stereo unspecified)	-10.5%	·	26.1%	-10.9%	2.4%	-5.4%
COCCOC(=O)c1c(C)oc2ccc(NS(=O)(=O)c3ccc(C(=O)O)cc3)cc12	-5.2%	35.5µM*	-16.7%	11.2µM*	-28.2%[57.1 µM]	-21.7%
Cc1cc(NC(=O)CSc2ncnc3sccc23)no1	-13.5%	10.7%	-0.1%	-7.4%	-10.6%	-1.5%
O=C(NCc1ccccc1)c1c2c(nc3ccccc13)C(=O)N(C1CCCCC1)C2	7.6%	-6.4%	-7.3%	4.6%	·	-11.9%
CCCn1c(CCC(=O)O)ccc1-c1ccc(OC)cc1	-3.6%	25.1µM*	5.9%	?	-26.7%	-4.2%[60.1 µM]
COc1ccc2[nH]c(C(=O)N/N=C/c3ccc(O)cc3O)cc2c1	?	?	-29.5%	?	-27.3%	?
COc1cc(-c2nc3n(n2)C(c2ccc(F)cc2)C(C(N)=O)=C(C)N3)cc(OC)c1OC (stereo unspecified)	-7.6%	0.5%	63.4%	-15.0%	·	-3.0%
Cn1c(SCC(=O)NCc2ccco2)nnc1-c1ccccc1	-0.7%	2.7%	-12.7%	9.2%	6.5%	-21.6%
O=C(O)C(Cc1ccccc1)N1C(=O)/C(=C/c2ccccc2)SC1=S (stereo unspecified)	-2.9%	1.6%	2.2%	-20.6%	1.1%	2.5%
COc1ccc(NC(=O)CCS(=O)(=O)c2ccc3c(c2)oc(=O)n3C)cc1	-4.0%	?	50.1µM*	?	-4.0%[11.6 µM]	-24.1%
O=C1/C(=C/c2ccsc2)CC/C1=C\c1cccs1	·	·	·	·	·	-2.5%[60.1 µM]
COc1ccc(-c2csc(NC(=O)c3ccccc3F)n2)cc1	-6.7%	-5.4%	5.1%	-16.6%	-7.1%	-17.7%
COc1ccccc1CNC(=O)c1oc2c(c1C)-c1nn(Cc3ccc(Cl)cc3)cc1CC2	-18.1%	-10.1%	-10.0%	-2.3%	·	-4.5%
COc1cccc(OCc2cc(/C=N/Nc3ccc(C(=O)O)cc3)ccc2OC)c1	-23.7%	-2.9%	7.9%	50.1µM*	-20.5%	-12.6%
Cc1ccc(NC(=O)Cn2c(=O)c3ccc(Cl)cc3n3nncc23)cc1	-4.8%	4.6%	10.2%	-15.7%	·	-3.8%
O=C1N=C(N2CCN(c3ccccc3)CC2)S/C1=C\c1ccco1	1.5%	12.6µM*	44.7µM*	?	-8.1%	-19.5%[60.1 µM]
CCc1nc(SCC(=O)Nc2nccs2)c2oc3ccccc3c2n1	-12.6%	15.8µM*	31.6µM*	?	?	-20.3%
COc1ccc(CNS(=O)(=O)c2ccc3c(c2)NC(=O)C(C)C(=O)N3)cc1 (stereo unspecified)	-2.9%	1.3%	6.2%	-8.9%	·	-9.3%
C/C=C(/C)C(=O)Nc1cccc(C2=NOC3(C2)C[C@H](C(N)=O)N(C(=O)Cc2ccc([N+](=O)[O-])cc2)C3)c1 (stereo partly specified)	11.0%	-0.5%	-3.9%	-21.4%	4.6%	0.6%
O=[N+]([O-])c1ccc2[nH]c(O)c(N=NC(=S)Nc3cccnc3)c2c1	?	?	?	?	?	89.1µM*
COC(=O)c1cc(O)cc(OC)c1C(=O)c1c(O)cc(C)cc1O	-2.8%	?	70.8µM*	35.5µM*	-5.9%[11.6 µM]	?
SMILES	FEN1 inhibitor	Pol beta inh	Pol iota inh	Pol eta inh	WRN helicase inh	POLK inh
COC(=O)c1c(NC(=O)CN2C(=O)NC3(CCC(C)CC3)C2=O)sc2c1CCC2 (stereo unspecified)	3.4%	·	?	3.2%	-0.9%	-13.4%
COC(=O)c1ccc(COc2ccc(/C=C(\C#N)c3nc4ccccc4[nH]3)cc2OC)o1	-11.0%	8.91µM*	23.9%	?	?	-18.3%
Cc1[nH][nH]c(=O)c1C(c1c(C)[nH][nH]c1=O)c1cn(C)c2ccccc12	?	0.2%	2.51µM*	-17.6%	-9.5%	-7.4%
COc1ccc(Cl)cc1NC(=O)CN(c1cc(C)cc(C)c1)S(=O)(=O)c1c(C)n[nH]c1C	?	-9.0%	79.4µM*	?	·	?
Cc1cc(S(=O)(=O)N2CCCC2)ccc1OCC(=O)NCc1ccco1	6.3%	25.1µM*	?	-17.0%	-10.8%	-3.5%[60.1 µM]
CCCC(=O)N1CCN(c2nc3ccc(Br)cc3s2)CC1	25.1µM*	0.1%	-9.9%	-21.8%	2.5%[11.6 µM]	-11.8%
CCN(CC)CCCNC(=O)CN1C(=O)COc2ccc(S(=O)(=O)N3CCC(C)CC3)cc21	-3.1%	1.7%	47.0%	-14.3%	·	-0.1%
COC1=C/C(=C/c2c(N)n3nc(CC(=O)N4CCCCC4)sc3nc2=O)C=CC1=O	-23.5%	-1.9%	?	50.1µM*	-1.5%	?
O=C(Cc1ccccc1)NNC(=O)c1ccc(NC(=O)c2ccccc2)cc1	-1.6%	20µM*	?	-14.6%	-11.3%	-12.6%
CCc1ccc(NC(=O)Cn2c(=O)n(CCC(=O)NCCc3ccc(OC)c(OC)c3)c(=O)c3ccccc32)cc1	-14.3%	34.9%	6.4%	10.8%	·	0.2%
CCc1ccc(/C=C2/SC(N3CCOCC3)=NC2=O)cc1	4.4%	22.4%	39.6%	-21.2%	-7.5%	4.4%
Cc1nc2ccc(S(=O)(=O)NC(C(=O)N3CCN(c4cccc(Cl)c4)CC3)C(C)C)cc2s1 (stereo unspecified)	7.8%	4.0%	25.1%	-23.5%	·	-5.0%
Cc1ccc(S(=O)(=O)N2CCN(Cc3ccccc3Cl)CC2)cc1	?	2.0%	-5.2%	-7.2%	·	-17.9%
Cc1cccc(Nc2sc(C(=O)c3cc4cc(Cl)ccc4o3)c(N)c2C#N)c1	7.3%	10µM*	-3.6%	?	7.6%	-10.4%
C[c-]1[c-](C)[c-](C)[c-](C)[c-]1C.[Fe].c1cc2nccc(N3CCCC3)[c-]2c1 (stereo unspecified)	?	4.47µM*!	10µM*!	20µM*!	-18.5%	?
C=CCn1c(=O)c(CCC(=O)Nc2ccc(N3CCOCC3)cc2)nc2cc(C(F)(F)F)ccc21	-2.7%	5.8%	?	79.4µM*	-0.3%[11.6 µM]	?
O=C(N/N=C/c1ccc2c(c1)OCO2)c1cc(-c2ccco2)nc2ccccc12	10.6%	·	3.16µM*	?	-6.2%[11.6 µM]	?
CN(C)c1ccc(C=c2c3cc([N+](=O)[O-])ccc3n3c2cc(-c2ccccc2)[n+]3C)cc1	56.2µM*	·	?	0.3%	35.5µM*	-24.2%
Cc1cc2c(NC(=O)Nc3ccccc3)cccc2nn1	-6.5%	-1.8%	132.7%	-9.9%	0.3%	1.6%
CCS(=O)(=O)c1ccc(C=NNc2nc3ccccc3o2)cc1	2.0%	·	8.1%	-8.3%	-11.6%	-9.3%
